Screens deposited in PubChem by National Center for Advancing Translational Sciences (NCATS).
A647 autofl: compound autofluorescence in A647 spectral region | Compound fluorescence, A647 channel (570/671 nm), Tris buffer | max dye-equivalent concentration, M | 59,000 tested, under 10 active | AID 592;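 also: values scaled relative to a standard on each plate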
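Compounds pinned into 100 mM Tris pH 8.0, 15 min at room temperature, then read with 570 nm excitation/671 nm emission filters. Fluorescence normalized to an on-plate six-point Alexa 647 standard curve, giving dye-equivalent concentration per compound concentration.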
TexasRed autofl: compounds fluorescent in Texas Red spectral region; AID 587; 0.06% of 59,000 active; Compound fluorescence, Texas Red channel, 547/618 nm; hits give high values; max dye-equivalent concentration, M; in the data active = max dye-equivalent concentration above about 10 nM; inconclusive = between about 1.1 nM and that limit
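Texas Red-region profiling: compounds in 100 mM Tris pH 8.0 were read at 547/618 nm after 15 min at room temperature. Intensities were normalized against a six-point Texas Red standard series to give dye-equivalent concentration.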
A488 fluor: A488 region autofluorescence; 0.1% of 59,000 active; compound autofluorescence, A488 spectral region, dye equivalency; Compound Type: qHTS ECL - MLSMR; max dye equivalency, M
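Read-out: relative fluorescence at 480/540 nm, expressed as Alexa 488 dye-equivalent concentration from a six-point A488 standard included per plate. Conditions: 100 mM Tris, pH 8.0; 15 min incubation, room temperature.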
Resorufin fluor: compounds fluorescent in resorufin spectral region; max dye-equivalent concentration, M; 0.04% of 59,000 active; Compound fluorescence, resorufin region 547/598 nm, buffer; hits give high values
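Compounds in 100 mM Tris buffer, pH 8.0, incubated 15 min at room temperature, then read with 547 nm excitation and 598 nm emission filters. Fluorescence was converted to dye-equivalent concentration using an on-plate six-point resorufin standard curve.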
Rhodamine fluor: compound autofluorescence in rhodamine spectral region; Rhodamine-region fluorescence, 547/598 nm, Tris buffer; hits give high values; max dye-equivalent concentration, M; 0.05% of 59,000 active; in the data active = max dye-equivalent concentration above about 11 nM; inconclusive = between about 1.1 nM and that limit
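Read-out is relative fluorescence at 547 nm excitation and 598 nm emission, expressed as dye-equivalent concentration using rhodamine standards on every plate. Each compound was profiled across a concentration series after 15 min in 100 mM Tris, pH 8.0.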
Fluorescein autfl: compound fluoresces in the fluorescein spectral region | max fluorescein-equivalent concentration, M | AID 593 | 0.91% of 59,000 active | Compound autofluorescence, 480/540 nm, fluorescein-equivalent; hits give high values; in the data active = max fluorescein-equivalent concentration above about 10 nM; inconclusive = between about 1.1 nM and that limit
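In this qHTS profile, compound fluorescence was measured with a 480 nm/540 nm filter pair following a 15-min room-temperature incubation in 100 mM Tris (pH 8.0). A six-point fluorescein series on each plate served for normalization.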
The depositor's hits bear a star; i = inactive; u = inconclusive; ! = not active in a repeat. A selection: hits, their analogues and other compounds. The true share with any hit is near 0.9%. Unless noted, no rule for the calls is given here.

SMILES	A647 autofl	TexasRed autofl	A488 fluor	Resorufin fluor	Rhodamine fluor	Fluorescein autfl
COc1ccccc1C(=O)Nc1ccccn1	3.7e-08	u	i	i	i	u
CC(=O)Nc1c2c3c(cccc3n(C)c1=O)C(=O)c1ccccc1-2	1e-09	i	u	i	i	1.7e-08M*
COc1cccc(C2=CC(c3ccc(C)cc3)n3ncnc3N2)c1 (stereo not given)	6.2e-09	u	i	i	i	1e-08M*
CC1=CC(=O)c2ccccc2C1=O	3.8e-08	i	i	i	i	u
CC(C)CN1CCCC2(CCN(C(=O)c3ccco3)CC2)C1	1.2e-09	i	i	i	i	i
Nc1ncnc2nc[nH]c12.Nc1ncnc2nc[nH]c12.[Cl][Pt]([Cl])([Cl])[Cl]	1e-09	i	i	i	i	i
COc1cccc2c1C(=N)c1c(O)c3c(c(O)c1C2=O)C[C@](O)(C(C)=O)C[C@@H]3O[C@H]1C[C@H](N)[C@@H](O)[C@H](C)O1	2e-08	1e-08M*	i	i	u	i
CC1=CC(=C(C#N)c2nc3ccccc3s2)C=C(C)N1Cc1ccco1	3.5e-08	i	u	i	i	1.9e-07M*
O=[N+]([O-])c1ccc2ncccc2c1CCc1c([N+](=O)[O-])ccc2ncccc12	1e-09	i	i	i	i	1.1e-08M*
Cc1ccc(C(=O)[C@@H]2[C@@H]3[C@@H](C(=O)[C@@H]4OC[C@H]3O4)[C@@H]3C=Cc4ccccc4N23)cc1	1e-09	i	i	i	i	i
COc1ccc(OC)c(/C=c2\sc3nc(-c4cccs4)nn3c2=O)c1	2.4e-09	i	u	i	i	1.8e-07M*
Cc1cc(C(F)(F)F)c2c(N)c(C(=O)Nc3cc(C)on3)sc2n1	1e-08	i	i	i	i	1.2e-08M*
COC(=O)[C@@H]1[C@@H]2C[C@H]3c4[nH]c5ccccc5c4CCN3C[C@@H]2CC[C@@H]1OS(=O)(=O)O	5.2e-08	i	i	i	i	u
c1ccc2[nH]c(CN3CCCCCC3)nc2c1	4.5e-08	i	i	i	i	u
N[C@@H]1[C@@H]2[C@@H]3C[C@H]4N(CC[C@@]14C(=O)C(=O)O)CC3=CCO[C@@H]2CC(=O)O	2.2e-09	i	i	i	i	1e-08M*
O=C(O)[C@@H]1[C@@H]2C[C@H]3c4[nH]c5ccccc5c4CCN3C[C@@H]2CC[C@@H]1O	7.8e-09	i	i	i	i	1.7e-08M*!
N#CC(C(=O)NCCc1ccccc1)c1nc2ccccc2nc1N1CCCCC1 (stereo not given)	3.9e-09	i	u	i	i	1.2e-07M*
COc1ccc(C(=O)[C@H]2[C@H]3[C@@H](C(=O)[C@@H]4OC[C@H]3O4)[C@H]3C=Cc4ccccc4N32)c(OC)c1	2.1e-08	i	i	i	i	i
Cc1nc(NCc2ccco2)c2c3c(sc2n1)CCC3	1.4e-08	i	i	i	i	i
Cn1ncc(N=Cc2c(O)ccc3ccccc23)c1C(=O)N1CCOCC1	1e-09	i	i	i	i	1.7e-08M*
Cc1ccc(C)c(S(=O)(=O)C(C#N)c2nc3ccccc3nc2N2CCCC2)c1 (stereo not given)	2.1e-08	i	i	i	i	1.1e-08M*
COc1ncc2nc(-c3ccc(Cl)cc3)c(=O)n(Cc3cccs3)c2n1	2.7e-09	i	i	i	i	u
CCn1c(CSc2nnc(-c3cccnc3)n2-c2ccccc2C)nc2cc(C(=O)O)ccc21	u	4.2e-07M*	i	2.2e-07M*	2.6e-07M*	u
COc1cc(OC)c(/C=C2/C(=O)Nc3ccccc32)c(OC)c1	2.4e-08	i	i	i	i	u
Cc1ccc2nc3sc(C(=O)N4CCOCC4)c(N)c3cc2c1	1.1e-09	i	u	i	i	8.1e-08M*
SMILES	A647 autofl	TexasRed autofl	A488 fluor	Resorufin fluor	Rhodamine fluor	Fluorescein autfl
Cc1cc(C)n(-c2nc3c(c(=O)[nH]c(=O)n3C)n2Cc2ccccc2)n1	1e-09	i	i	i	i	u
O=C(CN1c2cccc3cccc(c23)S1(=O)=O)N1CCOCC1	3.3e-08	i	u	i	i	3.7e-08M*
O=C(O)c1ccc2c(c1)NC(=O)C(N1CCCC1)S2 (stereo not given)	4.1e-08	i	i	i	i	1.1e-08M*
O=c1c(O)c(-c2ccc(O)c(O)c2)oc2ccccc12	1e-09	i	i	i	i	i
C[N+]1(C)CC[C@@H](OC(=O)[C@@](O)(c2ccccc2)C2CCCC2)C1	2.2e-09	i	i	i	i	u
Fc1ccccc1N1CCN(c2nc3ccccc3n3nnnc23)CC1	3.1e-08	i	i	i	i	1.6e-08M*
Cc1nnc2sc(-c3ccc(NC(=O)c4cccnc4)cc3)nn12	4.9e-08	u	i	i	i	u
CC(C)N1CC2=C(OC(N)=C(C#N)C2c2cccnc2)/C(=C/c2cccnc2)C1 (stereo not given)	6.2e-09	1.3e-08M*	i	i	i	u
COc1cc(C2C3=C(CC(C)(C)CC3=O)Nc3c2c(=O)[nH]c(=O)n3Cc2ccccc2)ccc1O (stereo not given)	1e-09	i	i	i	i	u
CCN1C(=O)C2(C(C#N)=C(N)Oc3cc(C)oc(=O)c32)c2ccccc21 (stereo not given)	4.3e-09	u	i	i	i	i
Clc1ccccc1-c1nccc(NCc2cccs2)n1	4.8e-09	i	i	i	i	i
CC[C@@]1(O)C(=O)OCc2c1cc1n(c2=O)Cc2cc3c(CN(C)C)c(O)ccc3nc2-1	4.7e-09	u	2.1e-08M*	i	i	4.3e-07M*
COc1cc(/C=C\C(=O)CC(=O)/C=C\c2ccc(O)c(OC)c2)ccc1O	1e-09	i	i	i	i	u
C=CCn1c(=O)/c(=C/c2ccc(Cl)cc2)s/c1=C(/C#N)c1nnc2n1CCCCC2	2.3e-09	i	i	i	i	i
CCOC(=O)C1=C(C(C)=O)C(c2cccnc2)C(C#N)=C(N)O1 (stereo not given)	3e-08	u	i	i	i	i
CC(=O)[C@@H]1[C@@H]2C(=O)N(Cc3ccccc3)C(=O)[C@@H]2C2c3ccccc3C=CN21 (stereo not given in full)	4e-08	i	i	i	i	1.5e-08M*
CCCCOc1ccc(C2C3CN(C(=O)OCC)CC=C3C(C#N)=C(N)C2(C#N)C#N)cc1OC (stereo not given)	1.2e-09	i	i	i	i	u
